LmPK inh = blocks Leishmania mexicana pyruvate kinase activity; Q27686; purified LmPK, Kinase-Glo ATP luminescence, 1 h; Potency, µM (top dose mostly 57.5 µM), without a hit: at the highest dose activity change, negative = inhibition, actives largely listed as inhibitors; actives 0.37% (n = 290,000); further: potency means the concentration at half of the fitted maximal effect; on the % scale 0 is the no-effect control and ±100 the full control effect
Target sequence (Q27686 whole entry, looked up): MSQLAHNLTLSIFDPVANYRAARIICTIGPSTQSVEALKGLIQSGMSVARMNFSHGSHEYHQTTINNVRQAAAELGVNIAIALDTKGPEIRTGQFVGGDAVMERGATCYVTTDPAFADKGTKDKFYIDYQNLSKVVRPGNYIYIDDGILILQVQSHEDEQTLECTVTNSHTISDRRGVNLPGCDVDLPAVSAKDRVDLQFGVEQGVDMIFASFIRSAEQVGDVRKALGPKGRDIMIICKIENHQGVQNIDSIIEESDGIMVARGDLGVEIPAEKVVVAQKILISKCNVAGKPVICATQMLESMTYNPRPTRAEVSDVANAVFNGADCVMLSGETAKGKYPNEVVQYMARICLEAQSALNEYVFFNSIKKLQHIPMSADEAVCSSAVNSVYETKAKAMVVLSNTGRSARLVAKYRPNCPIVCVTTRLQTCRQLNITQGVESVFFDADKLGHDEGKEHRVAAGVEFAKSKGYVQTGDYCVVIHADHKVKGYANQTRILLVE
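In 50 mM imidazole pH 7.2 with 7 mM MgCl2, LmPK (0.1 nM) turned over PEP (0.5 mM) and ADP (0.1 mM) for 1 h at room temperature. Luciferase read-out of ATP.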
Cycloheximide cs = counter-screen for Shiga toxin inhibitors: cycloheximide protein synthesis inhibition; cell reporter, cycloheximide protein synthesis inhibition counterscreen; max response, %; actives 12% (n = 300,000); AID 2314; in the data active means max response mostly above about 13%, no sharp cut-off; inactive means mostly below about 14%; further: read at 38.3 µM for the half of the compounds with a filed dose; 0% is about no effect
Tb PYK inh = inhibitors of Trypanosoma brucei pyruvate kinase | TbPYK enzyme, Kinase-Glo Plus ATP luminescence, 45 min | Q57TT1 | Potency, µM (titrated, usually from 76.8 µM), without a hit: top-dose activity, negative = inhibition, actives largely listed as inhibitors | actives 0.12% (n = 410,000); further: potency means the concentration at half of the fitted maximal effect; on the % scale 0 is the no-effect control and ±100 the full control effect; nearly all actives have a fitted effect of over 50% in size
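Readout: single end-point luminescence (Kinase-Glo Plus, 10 min). Reaction conditions were TbPYK/substrate plus 130 uM ADP, 45 min at RT, pH 7.2 TEA buffer. No-enzyme wells served as controls, and data were normalized before concentration-response fitting.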
RE007 growth inh = less growth of the S. pombe RE007 Vpr strain; S. pombe RE007 Vpr strain, BacTiter-Glo ATP luminescence, 24 h; Potency, µM (highest dose often 92.2 µM), without a hit: at the top dose activity change, negative = less growth, actives largely listed as inhibitors; actives 0.21% (n = 360,000); active means well fitted falling curve with a large enough effect; inconclusive means small, poorly fitted or top-dose-only effect; inactive means no such curve, though single readings can be large or run the other way; further: potency means the concentration at half of the fitted maximal effect; on the % scale 0 is the no-effect control and ±100 the full control effect; nearly all actives have a fitted effect of over 50% in size
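Fission yeast strain RE007, carrying one chromosomally integrated HIV-1 vpr copy, was seeded at OD 0.01 in PMG+AL medium with 23 nL pinned compound. After 24 h at 30 °C and 99% humidity, viability was read by BacTiter-Glo luminescence.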
Shiga toxin inh = blocks Shiga toxin action in Vero cells; Vero cells, Shiga toxin protein synthesis inhibition reporter; inhibition, % at 38.7 µM; actives 9.2% (n = 290,000); AID 2315; in the data active means inhibition mostly above about 28%, no sharp cut-off; inactive means mostly below about 43%; further: 0% is about no effect
FBPA Giardia inh = Giardia lamblia aldolase inhibition; purified Giardia FBPA; Potency, µM (top dose mostly 59.6 µM), without a hit: top-dose activity, negative = inhibition, usual class: inhibitors; actives 0.71% (n = 290,000); AID 2451; further: potency means the concentration at half of the fitted maximal effect; on the % scale 0 is the no-effect control and ±100 the full control effect; nearly all actives have a fitted effect of over 55% in size
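Giardia FBPA (40 nM reagent) was preincubated 10 min at RT with compound (up to 57.5 uM final), then substrate plus GAPDH/TPI/NAD/arsenate coupling system with diaphorase/resazurin was added; resorufin fluorescence (525/598 nm) was read after 20 min.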
Active calls of the source: *. This is one part of a sample in which hits are shown more often than they occur. Unless noted, the call rests on the fitted dose curve; in most records, active means well fitted curve in the direction sought with a large enough effect; inconclusive means small, poorly fitted or top-dose-only effect, or another doubt; inactive means no such curve, though single readings can be large; an effect the other way counts as inactive or inconclusive.

Screening Cc1ccc(-c2nc3cc(N)ccc3o2)cc1Br returned LmPK inh 0%, Cycloheximide cs 39*, Tb PYK inh -1%, RE007 growth inh -1% and FBPA Giardia inh 6%.
C=CCNC(=O)N1CCCC(C(=O)c2cccc(OC(C)C)c2)C1 (centres undefined) was read as LmPK inh 2%, Cycloheximide cs 26*, Tb PYK inh 0%, RE007 growth inh -19%, Shiga toxin inh 118* and FBPA Giardia inh 0%.
Screening COc1ccccc1NC(=O)CSc1oc(-c2cccs2)nc1S(=O)(=O)c1ccccc1 returned Tb PYK inh 1%.
`CCOc1ccc(-c2cnc(NCc3ccc(OC)cc3OC)n2C)cc1` gave Tb PYK inh 10%.
Screening O=C(c1ccccc1F)N1N=C(C(F)(F)F)CC1(O)c1ccccc1 (centres undefined) returned Tb PYK inh 3% and RE007 growth inh -5%.
`Cc1snc(SCC(=O)c2ccc(Cl)cc2)c1C#N` gave LmPK inh 1%, Cycloheximide cs 35*, Tb PYK inh -18%, RE007 growth inh -2%, Shiga toxin inh 58* and FBPA Giardia inh -5%.
O=C(c1cc(-c2ccccc2)on1)N1CCN(C(=O)c2ccco2)CC1 was read as LmPK inh -7%, Cycloheximide cs 19*, Tb PYK inh -19%, RE007 growth inh 13%, Shiga toxin inh 38 and FBPA Giardia inh 1%.
Screening Cc1c2cnn(CC(=O)NCCc3ccccc3)c(=O)c2c(C)n1Cc1ccccc1 returned Tb PYK inh -6%.
Screening CCn1ccc(C(=O)Nc2ccc(N(C)C(C)=O)cc2)n1 returned LmPK inh -7%, Cycloheximide cs 23*, Tb PYK inh 7%, RE007 growth inh 3%, Shiga toxin inh 45* and FBPA Giardia inh 4%.
For O=C(Cc1csc(NC(=O)c2ccccc2)n1)NO the results were LmPK inh 2%, Cycloheximide cs 8, Tb PYK inh 6%, RE007 growth inh -4%, Shiga toxin inh -1 and FBPA Giardia inh -12%.
`CCc1ccccc1Nc1nc2ccccc2[nH]1` gave Tb PYK inh 3% and RE007 growth inh -9%.
Screening N#C/C(=C\c1ccccc1)c1ccccn1 returned LmPK inh -22%, Cycloheximide cs 31*, Tb PYK inh -2%, RE007 growth inh -24%, Shiga toxin inh 91* and FBPA Giardia inh 3%.
Screening COc1ccc(SCCN2CC[C@@H](C)CCC2=O)cc1 returned Tb PYK inh -13% and RE007 growth inh 3%.
CCSc1nnc(Nc2ccccc2)s1 was read as LmPK inh -15%, Cycloheximide cs 34*, Tb PYK inh 3%, RE007 growth inh -22%, Shiga toxin inh 90* and FBPA Giardia inh -3%.
For S=c1[nH]nc(Cc2ccccc2)n1-c1cccc2ccccc12 the results were LmPK inh 10µM*, Cycloheximide cs -4, Tb PYK inh 3.5µM*, RE007 growth inh 13%, Shiga toxin inh -1 and FBPA Giardia inh 2%.
O=c1c2cc(F)ccc2sn1-c1ccccc1Cl was read as Tb PYK inh 11µM* and RE007 growth inh inconclusive.
COC(=O)c1ccc(NC(=O)c2ccc3nsnc3c2)cc1 was read as LmPK inh -1%, Cycloheximide cs 1, Tb PYK inh 4%, RE007 growth inh -13%, Shiga toxin inh 25 and FBPA Giardia inh -6%.
`COc1ccc2c(c1)CC/C(=C/c1cc(OC)c(OC)c(OC)c1)C2=O` gave LmPK inh -5%, Cycloheximide cs 6, Tb PYK inh 7%, RE007 growth inh 10%, Shiga toxin inh 30 and FBPA Giardia inh 0%.
`O=C(Nc1nc2ccccc2n1CCN1CCOCC1)c1ccccc1` gave LmPK inh 1%, Cycloheximide cs 10*, Tb PYK inh -2%, RE007 growth inh -7%, Shiga toxin inh 18 and FBPA Giardia inh -4%.
`Cc1ccc(NC(=O)c2sc(C)nc2C)c(C)c1` gave LmPK inh 1%, Cycloheximide cs 17*, Tb PYK inh 4%, RE007 growth inh 6%, Shiga toxin inh 36* and FBPA Giardia inh -6%.
`Clc1ccc(-c2cn(-c3nc4ccccc4s3)nn2)cc1` gave Tb PYK inh -2% and RE007 growth inh 1%.
Screening Cn1c(SCc2ccccc2)nnc1-c1cccs1 returned LmPK inh -2%, Cycloheximide cs 32*, Tb PYK inh -10%, RE007 growth inh 24%, Shiga toxin inh 81* and FBPA Giardia inh -4%.
O=c1c2ccccc2cnn1Cc1ccc(Cl)c(Cl)c1 was read as LmPK inh -10%, Cycloheximide cs -6, Tb PYK inh 3%, RE007 growth inh inconclusive, Shiga toxin inh -6 and FBPA Giardia inh -4%.
Screening Cc1ccc(NC(=O)CN(C)C(=O)/C=C/c2cccs2)cc1 returned LmPK inh 4%, Cycloheximide cs 9.6*, Tb PYK inh 2%, RE007 growth inh -2%, Shiga toxin inh -3 and FBPA Giardia inh -3%.
`Cc1c(C(=O)N(C)C)sc2c1c(=O)n(-c1ccccc1C(F)(F)F)c(=O)n2Cc1cccc(F)c1` gave Tb PYK inh -2%.
`O=C(Nc1nc2ccccc2s1)c1ccc(N2CCCCC2)c([N+](=O)[O-])c1` gave LmPK inh -1%, Cycloheximide cs 45*, Tb PYK inh 4%, RE007 growth inh -14%, Shiga toxin inh 102* and FBPA Giardia inh 1%.
Screening CCOC(=O)/C(C#N)=C\c1ccc2c(c1)OCO2 returned Tb PYK inh -6% and RE007 growth inh -17%.
Screening Clc1ccccc1Nc1ncnc2c1nnn2Cc1ccccc1 returned LmPK inh 2%, Cycloheximide cs 12, Tb PYK inh -2%, RE007 growth inh 22%, Shiga toxin inh 14 and FBPA Giardia inh 0%.
COc1ccc(N2CCN(C(=O)C(=O)c3c(C)[nH]c4ccccc34)CC2)cc1 was read as LmPK inh -5%, Cycloheximide cs 2, Tb PYK inh -5%, RE007 growth inh -4% and Shiga toxin inh -4.

Screening data deposited in PubChem BioAssay by National Center for Advancing Translational Sciences (NCATS).
